Test results from PubChem BioAssay (Tox21).
A number with no mark means an inactive call. Results filed as inconclusive are left out. Where a call stands in place of a potency, no number is given. Calls of active or inactive are those of the source. Unless noted, calls come from the whole dose curve; as a rule, active = well fitted curve in the direction sought with a large enough effect in the repeat runs; inconclusive = weak or mixed curves; inactive = no such curve, though single readings can be large; an effect the other way counts as inactive or inconclusive.

Columns and labels:
[1] = A CellTox Green Cytotoxicity Assay to monitor cytotoxicity in HepG2 cells - 8 hour (AID 1224890); conditions: CellTox Green fluorescence; series mostly up to 76.8 µM; note: nearly all actives have a fitted effect of over 45% in size
Summary of the method: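 Using 1536-well format, dye-containing HepG2 suspension was seeded, allowed 5 h at 37 C/5% CO2, dosed by pintool with compounds, positive and negative controls, and imaged for fluorescence across 40 h.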

[2] = qHTS assay to identify small molecule antagonists of the estrogen receptor alpha (ER-alpha) signaling pathway using the BG1 cell line in the presence of 0.1 nM 17-beta-estradiol - cell viability counter screen (AID 1259241); conditions: VM7Luc4E2 (BG1) viability, CellTiter-Fluor protease, 22 h, 0.1 nM estradiol agonist added; series mostly up to 92.4 µM; note: nearly all actives have a fitted effect of over 40% in size; note: potency is the fitted concentration of half-maximal effect
Summary of the method: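 Viability in VM7Luc4E2 cells after 22 hr compound exposure under 0.1 nM 17beta-estradiol stimulation, by CellTiter-Fluor.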

[3] = target: Estrogen receptor (Homo sapiens) (UniProt P03372); assay: qHTS assay to identify small molecule antagonists of the estrogen receptor alpha (ER-alpha) signaling pathway using the BG1 cell line in the presence of 0.1 nM 17-beta-estradiol (AID 1259244); conditions: VM7Luc4E2 (BG1) ERE-luciferase, antagonist mode, 0.1 nM E2, 22 h; series mostly up to 92.4 µM; note: nearly all actives have a fitted effect of over 50% in size
Summary of the method: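 Estradiol at 0.1 nM (final) stimulates the endogenous ER-alpha of VM7Luc4E2 cells carrying an ERE-driven luciferase; compounds are co-incubated 22 h at 37C and luciferase output quantified by luminescence.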

[4] = qHTS assay to identify small molecule phospholipidosis (PLD) inducers (AID 1259344; active = well fitted curve in the direction sought with a large enough effect; an effect the other way counts as inactive or inconclusive); conditions: HepG2 phospholipidosis, LipidTOX Red imaging, 24 h; series mostly up to 38.3 µM
Summary of the method: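 Quantitative HTS in HepG2: compound plus LipidTOX Red dye for 24 h, paraformaldehyde fixation with Hoechst 33342, widefield high-content imaging; amiodarone as positive and DMSO as negative control.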

[5] = qHTS assay to identify small molecule HDAC inhibitors (AID 1259364); conditions: HCT-116 HDAC-Glo I/II luminescence, 2 h; series mostly up to 92.4 µM; note: potency is the fitted concentration of half-maximal effect;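 note: wild-type HCT-116 cells with endogenous class I/II HDAC activity; nearly all actives have a fitted effect of over 45% in size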
Summary of the method: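 Read-out: luminescence of HDAC-Glo I/II reagent, 30 min RT, reflecting class I/II deacetylase activity in whole HCT-116 cells pre-exposed 2 h to DMSO-dissolved compounds.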

[6] = qHTS assay to identify small molecule HDAC inhibitors - cell viability counter screen (AID 1259365); conditions: HCT-116 viability, CellTiter-Glo ATP luminescence, 2 h; series mostly up to 92.4 µM; note: nearly all actives have a fitted effect of over 50% in size; note: potency is the fitted concentration of half-maximal effect
Summary of the method: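 Cytotoxicity was gauged in wild-type HCT-116 cells after a brief 2hr treatment with DMSO-dissolved compounds at 37C and 5% CO2, using CellTiter-Glo luminescence developed for 30min at room temperature.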

[7] = qHTS assay to identify small molecule agonists of the sonic hedgehog signaling (Shh) pathway - cell viability counter screen (AID 1259366); conditions: NIH/3T3 Gli1-Luc viability, CellTiter-Fluor, 24 h; series mostly up to 92.4 µM; note: nearly all actives have a fitted effect of over 50% in size
Summary of the method: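 Stable Gli1-Luc NIH/3T3 clone, 2,000 cells/well. Compound exposure 24hr at 37C. Read-out: CellTiter-Fluor fluorescence.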

[8] = qHTS assay to identify small molecule antagonists of the sonic hedgehog signaling (Shh) pathway - cell viability counter screen (AID 1259367); conditions: NIH/3T3 Gli1-Luc viability, CellTiter-Fluor, 24 h; series mostly up to 92.4 µM; note: nearly all actives have a fitted effect of over 55% in size; note: potency is the fitted concentration of half-maximal effect
Summary of the method: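 Seed 3T3 Gli1-Luc cells at 2,000 per well; incubate 4 hr; add compound in DMSO, then conditioned medium; incubate at 37C with 5% CO2; add CellTiter-Fluor after 23 hr; read fluorescence 1 hr later.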

[9] = qHTS assay to identify small molecule agonists of the sonic hedgehog signaling (Shh) pathway (AID 1259368; calls by dose curve;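 note: NIH/3T3-derived 3T3Gli1-Luc cells carrying a stable Gli1-driven firefly luciferase reporter; nearly all actives have a fitted effect of over 15% in size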); conditions: NIH/3T3 Gli1-Luc reporter, luciferase, 24 h; series mostly up to 92.4 µM
Summary of the method: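 A Gli1 transcriptional response element controlled firefly luciferase in 3T3Gli1-Luc cells. Compounds and a positive control were added 4 hr after plating, and cells were incubated a further 24 hr at 37 C before luminescence detection.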

[10] = qHTS assay to identify small molecule antagonists of the sonic hedgehog signaling (Shh) pathway (AID 1259369; calls by dose curve; note: nearly all actives have a fitted effect of over 45% in size; note: potency is the fitted concentration of half-maximal effect); conditions: NIH/3T3 Gli1-Luc reporter, Shh antagonist, luminescence 24 h; series mostly up to 92.4 µM
Summary of the method: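 For antagonist detection, the reporter line received test compounds together with conditioned medium, incubated 24hr at 37 C, 5% CO2, then luminescence was recorded following 30min room-temperature luciferase reagent incubation.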

[11] = target: Estrogen receptor beta (Homo sapiens) (UniProt Q92731); assay: qHTS assay to identify small molecule agonists of the estrogen receptor beta (ER-beta) signaling pathway (AID 1259377; active = well fitted activation curve with a large enough effect in the signal ratio in the repeat runs, not every such curve was filed as active; the % refers to the signal ratio); conditions: ER-beta-UAS-bla HEK293T, beta-lactamase FRET ratio, 16 h; series mostly up to 92.4 µM
Summary of the method: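 Measured by fluorescence intensity from a B/G FRET beta-lactamase substrate (2 h, room temperature) in ER-beta-UAS-bla HEK293T cells treated with DMSO-dissolved compounds for 16 hr at 37C and 5% CO2.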

[12] = target: Estrogen receptor beta (Homo sapiens) (UniProt Q92731); assay: qHTS assay to identify small molecule antagonists of the estrogen receptor beta (ER-beta) signaling pathway (AID 1259378; active = well fitted inhibition curve with a large enough effect in the signal ratio in the repeat runs, not every such curve was filed as active; the % refers to the signal ratio); conditions: ER-beta-UAS-bla HEK293T, beta-lactamase FRET ratio, 16 h; series mostly up to 92.4 µM
Summary of the method: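 ER-beta-UAS-bla HEK293T cells in 2% charcoal-stripped FBS medium treated with compound plus 1nM final 17-beta-estradiol for 16 hr at 37C. Beta-lactamase reporter read by FRET substrate fluorescence after 2 hours at room temperature.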

[13] = qHTS assay to identify small molecule agonists of the androgen receptor (AR) signaling pathway in the presence of an antagonist - cell viability counter screen (AID 1259379); conditions: MDA-kb2 viability, CellTiter-Fluor, 16 h; series mostly up to 92.4 µM; note: nearly all actives have a fitted effect of over 25% in size; note: potency is the fitted concentration of half-maximal effect
Summary of the method: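 Seed MDA-kb2 at 3,000 cells/well; incubate 5 hr, 37C, 0% CO2. Add nilutamide to 3.0uM final, then pin compounds at 15 concentrations. Incubate 16 hr. Add CellTiter-Fluor at 15 hr, read fluorescence after 1 hr.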

[14] = qHTS assay to identify small molecule agonists of the estrogen receptor beta (ER-beta) signaling pathway - cell viability counter screen (AID 1259380); conditions: ER-beta-bla HEK293T viability, CellTiter-Glo luminescence, 16 h; series mostly up to 92.4 µM; note: nearly all actives have a fitted effect of over 30% in size; note: potency is the fitted concentration of half-maximal effect
Summary of the method: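 CellTiter-Glo read, 30 min RT, same wells as bla assay; cells ER-beta-UAS-bla HEK293T; 16 hr compound, 37C; medium 2% charcoal-stripped FBS.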

[15] = target: Estrogen receptor (Homo sapiens) (UniProt P03372); assay: qHTS assay to identify small molecule agonists of the estrogen receptor alpha (ER-alpha) signaling pathway in the presence of an antagonist (AID 1259383; calls by dose curve; note: top concentration of the series differs between compounds; nearly all actives have a fitted effect of over 15% in size); conditions: VM7Luc4E2 cells, ERE-luciferase, +ICI-182,780, 22 h; series mostly up to 92.4 µM
Summary of the method: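 Stably transfected VM7Luc4E2 reporter cells, kept 5 days in charcoal-stripped serum, received ICI-182,780 at 10.0nM final before compound addition. Following 22hr incubation at 37C and 5% CO2, luciferase signal was read by luminescence.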

[16] = qHTS assay to identify small molecule agonists or antagonists of the thyroid stimulating hormone receptor (TSHR) signaling pathway - wild type cell line counter screen (AID 1259384; calls by dose curve); conditions: HEK293 wild type, cAMP HTRF counter-screen; series mostly up to 92.4 µM
Summary of the method: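 Wild-type Hek293 cells, 800/well, 18 h at 37C, then compound with Ro20-1724 for 30 min RT. cAMP by HTRF (cAMP-d2/anti-cAMP cryptate), 1 h RT, fluorescence read. 15 concentrations, triplicates.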

[17] = qHTS assay to identify small molecule antagonists of the androgen receptor (AR) signaling pathway using the MDA cell line in the presence of 0.5 nM R1881 - cell viability counter screen (AID 1259242); conditions: MDA-kb2 viability, CellTiter-Fluor protease fluorescence, 16 h; series mostly up to 92.4 µM; note: nearly all actives have a fitted effect of over 45% in size; note: potency is the fitted concentration of half-maximal effect
Summary of the method: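 Viability of MDA-kb2 cells was multiplexed with the luciferase AR readout; after 16 hr with compounds and R1881 at 0.5 nM final, CellTiter-Fluor fluorescence was recorded.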

[18] = qHTS assay to identify small molecule antagonists of the estrogen receptor beta (ER-beta) signaling pathway - cell viability counter screen (AID 1259382); conditions: ER-beta-UAS-bla HEK293T viability, CellTiter-Glo luminescence, 16 h; series mostly up to 92.4 µM; note: nearly all actives have a fitted effect of over 55% in size
Summary of the method: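 In this multiplexed counter screen, cells were seeded at 2,000 per well in medium with 2% charcoal-stripped FBS and incubated 6 hr before compound and 1nM final E2 were added. Sixteen hours later, ATP-based luminescence reported viability.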

Estrogen receptor beta (Homo sapiens), sequence (Q92731 whole entry, looked up): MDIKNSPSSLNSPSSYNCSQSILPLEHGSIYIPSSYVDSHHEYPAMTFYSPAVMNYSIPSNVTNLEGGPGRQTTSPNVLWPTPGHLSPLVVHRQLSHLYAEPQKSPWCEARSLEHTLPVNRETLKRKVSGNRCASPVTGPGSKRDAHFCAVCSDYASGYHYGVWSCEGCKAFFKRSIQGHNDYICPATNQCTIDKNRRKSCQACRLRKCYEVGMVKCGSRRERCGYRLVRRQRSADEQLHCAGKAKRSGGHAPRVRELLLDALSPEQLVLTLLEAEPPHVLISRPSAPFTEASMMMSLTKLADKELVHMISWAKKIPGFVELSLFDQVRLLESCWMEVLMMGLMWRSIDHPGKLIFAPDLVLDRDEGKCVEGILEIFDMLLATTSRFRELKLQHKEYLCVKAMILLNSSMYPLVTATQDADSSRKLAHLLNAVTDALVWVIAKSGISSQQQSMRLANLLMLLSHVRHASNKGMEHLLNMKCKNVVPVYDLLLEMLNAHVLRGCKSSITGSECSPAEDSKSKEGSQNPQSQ
Estrogen receptor (Homo sapiens), sequence (P03372 whole entry, looked up): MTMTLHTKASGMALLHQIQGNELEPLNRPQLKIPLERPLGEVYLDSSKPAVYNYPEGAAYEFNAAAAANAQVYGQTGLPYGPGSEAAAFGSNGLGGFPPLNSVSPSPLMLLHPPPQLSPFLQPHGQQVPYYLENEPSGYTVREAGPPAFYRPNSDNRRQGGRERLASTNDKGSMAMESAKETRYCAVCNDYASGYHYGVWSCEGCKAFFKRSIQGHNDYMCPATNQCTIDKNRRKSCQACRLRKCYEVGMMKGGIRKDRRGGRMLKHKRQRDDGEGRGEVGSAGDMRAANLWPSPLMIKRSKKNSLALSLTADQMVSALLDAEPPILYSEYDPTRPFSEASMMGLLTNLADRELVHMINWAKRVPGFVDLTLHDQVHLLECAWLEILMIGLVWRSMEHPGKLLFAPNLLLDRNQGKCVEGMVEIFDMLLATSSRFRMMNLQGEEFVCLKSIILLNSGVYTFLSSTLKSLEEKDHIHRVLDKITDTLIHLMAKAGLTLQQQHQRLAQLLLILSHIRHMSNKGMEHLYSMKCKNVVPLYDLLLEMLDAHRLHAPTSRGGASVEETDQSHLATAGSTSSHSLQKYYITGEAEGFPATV

CC(C)(C)C(O)/C=C/c1ccc2c(c1)OCO2 (stereo not drawn)
Potency [1]: inactive | Potency [2]: inactive | Potency [3]: inactive | Potency [4]: inactive | Potency [5]: inactive | Potency [6]: inactive | Potency [7]: inactive | Potency [8]: inactive | Potency [9]: inactive | Potency [10]: inactive | Potency [11]: inactive | Potency [12]: inactive | Potency [13]: inactive | Potency [14]: inactive | Potency [15]: inactive | Potency [16]: inactive

O=C(O)CCCc1c[nH]c2ccccc12
Potency [1]: inactive | Potency [2]: inactive | Potency [17]: inactive | Potency [5]: inactive | Potency [6]: inactive | Potency [7]: inactive | Potency [8]: inactive | Potency [9]: inactive | Potency [10]: inactive | Potency [11]: inactive | Potency [13]: inactive | Potency [14]: inactive | Potency [18]: inactive | Potency [16]: inactive

CC(C)COC(=O)c1ccc(O)cc1
Potency [1]: inactive | Potency [2]: inactive | Potency [17]: inactive | Potency [6]: inactive | Potency [9]: inactive | Potency [10]: inactive | Potency [13]: inactive | Potency [14]: inactive | Potency [18]: inactive

Cc1c(C2(c3cc(Br)c(O)c(Br)c3C)OS(=O)(=O)c3ccccc32)cc(Br)c(O)c1Br
Potency [1]: inactive | Potency [2]: 13.3 µM (active) | Potency [17]: 10.5 µM (active) | Potency [5]: 4.2 µM (active) | Potency [6]: 4.2 µM (active) | Potency [8]: 10.5 µM (active) | Potency [9]: inactive | Potency [12]: inactive | Potency [13]: 14.9 µM (active) | Potency [14]: 23.6 µM (active)

Cc1ccc(Cl)cc1N
Potency [1]: inactive | Potency [2]: inactive | Potency [17]: inactive | Potency [5]: inactive | Potency [6]: inactive | Potency [7]: inactive | Potency [8]: inactive | Potency [9]: inactive | Potency [10]: inactive | Potency [11]: inactive | Potency [12]: inactive | Potency [13]: inactive | Potency [14]: inactive | Potency [16]: inactive

C=C(C)c1ccccc1
Potency [1]: inactive | Potency [2]: inactive | Potency [17]: inactive | Potency [5]: inactive | Potency [6]: inactive | Potency [7]: inactive | Potency [9]: inactive | Potency [10]: inactive | Potency [11]: inactive | Potency [12]: inactive | Potency [13]: inactive | Potency [14]: inactive | Potency [16]: inactive

COc1ccc(C)cc1
Potency [1]: inactive | Potency [2]: inactive | Potency [17]: inactive | Potency [5]: inactive | Potency [6]: inactive | Potency [7]: inactive | Potency [8]: inactive | Potency [9]: inactive | Potency [10]: inactive | Potency [13]: inactive | Potency [14]: inactive | Potency [18]: inactive | Potency [16]: inactive

CCCCCCCC(=O)Oc1c(Br)cc(C#N)cc1Br
Potency [1]: inactive | Potency [2]: inactive | Potency [17]: inactive | Potency [5]: inactive | Potency [6]: inactive | Potency [7]: inactive | Potency [8]: inactive | Potency [9]: inactive | Potency [10]: 27.2 µM (active) | Potency [13]: inactive | Potency [15]: inactive | Potency [16]: inactive

CCC1CCC(CCC(=O)O)C1 (stereo not drawn)
Potency [1]: inactive | Potency [2]: inactive | Potency [17]: inactive | Potency [5]: inactive | Potency [6]: inactive | Potency [7]: inactive | Potency [8]: inactive | Potency [9]: inactive | Potency [10]: inactive | Potency [13]: inactive | Potency [16]: inactive

Cc1ccccc1S(N)(=O)=O
Potency [1]: inactive | Potency [2]: inactive | Potency [5]: inactive | Potency [6]: inactive | Potency [7]: inactive | Potency [9]: inactive | Potency [10]: inactive | Potency [13]: inactive | Potency [14]: inactive | Potency [18]: inactive | Potency [16]: inactive
